Test results published in PubChem BioAssay (EPA / NIEHS).
Records with an inconclusive call do not appear. Calls of active or inactive are those of the source. Rule for the calls, unless noted: active = hit-call score of the fitted dose curve at least 0.9, where 1 is the maximum; inactive = score below 0.9.

What was measured:
[1] = Tanguay_ZF_120hpf_TCHR: Oregon State University Tanguay Lab 120 Hour Post-fertilization zebrafish Assay for Touch Responsive (AID 2284403)
Method in brief: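 Dechorionated Tropical 5D wild-type zebrafish embryos, one per well from 6 hpf, were statically exposed to 120 hpf at 28 °C (0.64% DMSO). Touch response was scored present/absent at 120 hpf and not scored in dead larvae.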

[2] = Tanguay_ZF_120hpf_ANY: Oregon State University Tanguay Lab 120 Hour Post-fertilization zebrafish Assay for Any Mortality and Malformation (AID 2284404)
Method in brief: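 Dechorionated Tropical 5D wild-type embryos, one per well from 6 hpf, static exposure in sealed, dark plates at 28C until 120 hpf, 0.64% DMSO final. Brightfield scoring of mortality and malformations as binary presence/absence, pooling 13 morphology endpoints.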

[3] = CCTE_Padilla_ZF_Score.Craniofacial: CCTE's 144 Hour Post-fertilization zebrafish Assay Score for Craniofacial Malformation, Padilla Lab (AID 2284405)
Method in brief: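 Wild-type zebrafish embryos (with chorions), one per well in 10% Hanks', were dosed at 6–8 hpf in sealed plates and kept at 26C. They were rinsed at 5 dpf. At 6 dpf two blinded assessors scored craniofacial malformations by brightfield stereomicroscopy.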

[4] = CCTE_Padilla_ZF_Score.Edema: CCTE's 144 Hour Post-fertilization zebrafish Assay Score for Edema Malformation, Padilla Lab (AID 2284406)
Method in brief: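 Wild-type zebrafish embryos, one per well in Hanks' solution, dosed at 6-8 hpf, sealed and reared at 26C on a 14:10 h cycle; rinsed on 5 dpf. At 6 dpf, blinded assessors scored edema by stereomicroscopy.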

[5] = CCTE_Padilla_ZF_Score.Spine: CCTE's 144 Hour Post-fertilization zebrafish Assay Score for Spine Malformation, Padilla Lab (AID 2284407)
Method in brief: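 Wild-type zebrafish embryos, one per well in Hanks' solution, dosed at 6–8 hpf in sealed plates at 26C, 14:10 h light:dark; rinsed at 5 dpf. Two blinded assessors scored spinal defects by stereomicroscopy at 6 dpf; fitted versus DMSO.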

[6] = CCTE_Padilla_ZF_Score.Swim_bladder: CCTE's 144 Hour Post-fertilization zebrafish Assay Score for Swim Bladder Malformation, Padilla Lab (AID 2284408)
Method in brief: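 Wild-type zebrafish embryos, one per well in 10% Hanks', dosed at 6–8 hpf, sealed, reared at 26C and rinsed at 5 dpf. Blinded assessors scored uninflated swim bladder by stereomicroscopy at 6 dpf, relative to DMSO.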

[7] = CCTE_Padilla_ZF_Score.Position: CCTE's 144 Hour Post-fertilization zebrafish Assay Score for Position, Padilla Lab (AID 2284409)
Method in brief: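 Wild-type zebrafish embryos (with chorions) exposed singly from 6–8 hpf in sealed wells of Hanks' solution at 26C, rinsed at 5 dpf. At 6 dpf, blinded assessors scored abnormal water-column position by brightfield stereomicroscopy, relative to DMSO.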

[8] = CCTE_Padilla_ZF_Score.Living: CCTE's 144 Hour Post-fertilization zebrafish Assay Score for Viability, Padilla Lab (AID 2284410);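 note: larval death at 6 dpf judged by absent heartbeat or coagulation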
Method in brief: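 Wild-type zebrafish embryos were exposed singly from 6–8 hpf in sealed wells of Hanks' solution at 26C, then rinsed at 5 dpf. At 6 dpf, blinded assessors scored mortality (no heartbeat or coagulation) by stereomicroscopy, fitted against DMSO.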

[9] = CCTE_Padilla_ZF_Score.General: CCTE's 144 Hour Post-fertilization zebrafish Assay Score for General Malformation, Padilla Lab (AID 2284411)
Method in brief: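 Wild-type zebrafish embryos were plated singly at 6-8 hpf in 10% Hanks' and exposed in sealed wells at 26C until rinsed on 5 dpf. At 6 dpf two blinded assessors scored mortality, hatching and malformations by stereomicroscopy; gain-of-signal versus DMSO.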

[10] = CCTE_Padilla_ZF_Score.Tail: CCTE's 144 Hour Post-fertilization zebrafish Assay Score for Tail Malformation, Padilla Lab (AID 2284414)
Method in brief: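 Wild-type zebrafish embryos, one per well in 200 uL 10% Hanks', dosed at 6-8 hpf, sealed, and kept at 26 C on a 14:10 h light cycle. Chemical was rinsed out at 5 dpf. Blinded brightfield scoring of tail defects followed at 6 dpf.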

[11] = CCTE_Padilla_ZF_Score.Blood_pooling: CCTE's 144 Hour Post-fertilization zebrafish Assay Score for Blood Pooling, Padilla Lab (AID 2284415)
Method in brief: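 Wild-type outbred zebrafish embryos, one per well in 10% Hanks', exposed from 6–8 hpf in sealed plates at 26C on 14:10 h light:dark, rinsed at 5 dpf. Blinded stereomicroscope scoring of blood pooling at 6 dpf; gain-of-signal versus DMSO.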

[12] = CCTE_Padilla_ZF_Score.Any: CCTE's 144 Hour Post-fertilization zebrafish Assay Score for Any Mortality or Malformation, Padilla Lab (AID 2284416)
Method in brief: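 Wild-type zebrafish embryos with chorions, one per well in 10% Hanks' from 6–8 hpf, dosed in sealed plates at 26 C, 14:10 h light:dark; rinsed at 5 dpf; blinded scoring at 6 dpf for death or malformation, versus DMSO.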

[13] = system: TTR (gene 7276); assay: CCTE_GLTED_hTTR_0.125uM: CCTE's human Transthyretin (hTTR) Inhibition Assay, with 0.125uM TTR, Great Lakes Toxicology and Ecology Division (GLTED) Lab (AID 2284431);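 note: hits lower the fluorescence signal relative to DMSO baseline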
Method in brief: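 Fluorescence (380 ex, 475 em) reported the ANSA probe remaining bound to 0.125uM human transthyretin. Chemicals were incubated with the protein for 2 hours; activity was scored as loss of signal against DMSO negative control.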

[14] = system: SRY-box transcription factor 17 (SOX17) Protein Expression, Deisenroth Lab, SOX17 (gene 64321); assay: CCTE_Deisenroth_DEVTOX-GLR_Endo_SOX17: CCTE's DevTox GLR-Endo Assay Evaluation of SRY-box transcription factor 17 (SOX17) Protein Expression, Deisenroth Lab (AID 2284413)
Method in brief: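 Endpoint: % change in SOX17+ fraction (SOX17+ cells / cell count) vs 0.2% DMSO solvent control. RUES2-GLR reporter cells, 48 h endoderm differentiation, two doses at 24 h intervals, high-content fluorescence imaging, 5 fields/well.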

[15] = system: Brachyury (BRA) Protein Expression, TBXT (gene 6862); assay: CCTE_Deisenroth_DEVTOX-GLR_Endo_BRA: CCTE's DevTox GLR-Endo Assay Evaluation of Brachyury (BRA) Protein Expression, Deisenroth Lab (AID 2284417)
Method in brief: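 Read-out: BRA+ cell count divided by total cell count by high-content imaging (5 fields per well), expressed relative to 0.2% DMSO solvent control. RUES2-GLR cells dosed twice over a 48 h differentiation; concentrations 1 nM - 200 uM.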

[16] = CCTE_Deisenroth_DEVTOX-GLR_Endo_CellCount: Viability Assessment in CCTE's DevTox GLR-Endo Assay, Deisenroth Lab (AID 2284420)
Method in brief: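 Human pluripotent RUES2-GLR line; 24 h pre-seed; 48 h endoderm-directed differentiation; 2 doses, q24h; 10 conc., 1 nM - 200 uM; fix + nuclear dye; 5 fields/well imaged; readout = nuclei count, % change vs 0.2% DMSO; n=4.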

[17] = system: SRY-box transcription factor 17 (SOX17) Protein Expression, Deisenroth Lab, SOX17 (gene 64321); assay: CCTE_Deisenroth_DEVTOX-GLR_Pluri_SOX17: CCTE's DevTox GLR-Pluri Assay Evaluation of SRY-box transcription factor 17 (SOX17) Protein Expression, Deisenroth Lab (AID 2284427; active = hit-call score of the fitted dose curve at least 0.9, where 1 is the maximum)
Method in brief: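 Human RUES2-GLR pluripotent line; 24 h seeding, 48 h defined-media differentiation, 2 doses q24h, 10 conc 1 nM - 200 uM. Fix, nuclear stain, image 5 fields/well. Endpoint = %SOX17+ minus 0.2% DMSO; n=4.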

[18] = system: SRY-box transcription factor 2 (SOX2) Protein Expression, Deisenroth Lab, SOX2 (gene 6657); assay: CCTE_Deisenroth_DEVTOX-GLR_Pluri_SOX2: CCTE's DevTox GLR-Pluri Assay Evaluation of SRY-box transcription factor 2 (SOX2) Protein Expression, Deisenroth Lab (AID 2284428)
Method in brief: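 Steps: seed RUES2-GLR cells for 24 h; start 48 h differentiation in defined media; dose test chemicals at 0 and 24 h (1 nM–200 uM); fix, stain nuclei, image; compute SOX2+ percentage against 0.2% DMSO wells.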

[19] = system: Brachyury (BRA) Protein Expression, Deisenroth Lab, TBXT (gene 6862); assay: CCTE_Deisenroth_DEVTOX-GLR_Pluri_BRA: CCTE's DevTox GLR-Pluri Assay Evaluation of Brachyury (BRA) Protein Expression, Deisenroth Lab (AID 2284429; active = hit-call score of the fitted dose curve at least 0.9, where 1 is the maximum)
Method in brief: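 Human pluripotent RUES2-GLR cells, seeded 24 h, were differentiated 48 h in defined media with two chemical doses at 24-h intervals (10-point, 1 nM - 200 uM). Readout: percent BRA+ cells by fluorescent reporter imaging, minus 0.2% DMSO control.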

[20] = CCTE_Deisenroth_DEVTOX-GLR_Pluri_CellCount: Viability Assessment in CCTE's DevTox GLR-Pluri Assay Evaluation of Total Cell Counts, Deisenroth Lab (AID 2284430)
Method in brief: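 RUES2-GLR human pluripotent cells, seeded 24 h, then differentiated 48 h with two chemical exposures 24 h apart; 10-point series 1 nM - 200 uM. Fixed, nuclear-stained, imaged (5 fields/well); nuclei count as % change vs 0.2% DMSO.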

Measured: AC50

O=C(O)C=CC(F)(C(F)(F)F)C(F)(F)F
not listed: [13] | [14] | [15] | [16] | [17] | [18] | [19] | [20]
inactive: all other assays above

CCOP(=S)(OCC)SCSc1ccc(Cl)cc1
active: [9] 8.15 µM

CCCCc1ccc(O)cc1
active: [13] 6.48 µM

O=S1(=O)OCC2C(CO1)C1(Cl)C(Cl)=C(Cl)C2(Cl)C1(Cl)Cl (stereo not drawn)
active: [9] 0.165 µM

NC(=O)C(F)(F)C(F)(F)F
not listed: [13] | [14] | [15] | [16] | [17] | [18] | [19] | [20]
inactive: all other assays above

O=S(=O)(c1ccc(O)cc1)c1ccc(O)cc1
active: [13] 19.9 µM

CC(C)Nc1ccc(Nc2ccccc2)cc1
active: [9] 2.6 µM

Nc1ccc([N+](=O)[O-])cc1Cl
inactive: [9]

Cc1c([N+](=O)[O-])cc2c(c1[N+](=O)[O-])C(C)(C)CC2(C)C
active: [9] 2.8 µM

O=P1(N(CCCl)CCCl)NCCCO1 (stereo not drawn)
inactive: [14] | [15] | [16] | [17] | [18] | [19] | [20]

CCCCCCCc1ccc(O)cc1
active: [13] 0.736 µM

C=CC(=O)OCC(F)(F)C(F)F
active: [2] 23.3 µM | [4] 8.88 µM | [8] 20.7 µM | [9] 7.91 µM | [12] 9.85 µM
inactive: [1] | [3] | [5] | [6] | [7] | [10] | [11]

CO/N=C(/C(=O)OC)c1ccccc1COc1ccccc1C
active: [13] 3.22 µM

O=P(OCC(Br)CBr)(OCC(Br)CBr)OCC(Br)CBr (stereo not drawn)
active: [9] 2.01 µM

O=C(O)C(F)(F)C(F)(F)C(=O)O
not listed: [13] | [14] | [15] | [16] | [17] | [18] | [19] | [20]
inactive: all other assays above

OCC(F)(F)OC(F)(F)C(F)(F)OC(F)(F)CO
not listed: [13] | [14] | [15] | [16] | [17] | [18] | [19] | [20]
inactive: all other assays above

O=C(O)C(F)(F)OC(F)(F)C(F)(F)OC(F)(F)C(=O)O
not listed: [13] | [14] | [15] | [16] | [17] | [18] | [19] | [20]
inactive: all other assays above

N#Cc1c(-c2ccc(Cl)cc2)[nH]c(C(F)(F)F)c1Br
inactive: [9]

c1ccc2c(c1)sc1ccccc12
inactive: [9]

COC(=O)C(F)(F)C(F)(F)OC(F)(C(F)(F)F)C(F)(F)OC(F)=C(F)F (stereo not drawn)
active: [2] 22.2 µM
not listed: [13] | [14] | [15] | [16] | [17] | [18] | [19] | [20]
inactive: all other assays above

CC(C)(C)c1ccccc1OP(=O)(Oc1ccccc1)Oc1ccccc1
active: [9] 8.75 µM

CCOP(=S)(OCC)SCS(=O)(=O)CC
active: [9] 65.2 µM

OCC(F)(F)OC(F)(F)C(F)(F)OC(F)(F)C(F)(F)OC(F)(F)F
inactive: [1] | [2] | [5] | [11]
active: [3] 20.2 µM | [4] 73.7 µM | [6] 27.5 µM | [7] 34.4 µM | [8] 88.8 µM | [9] 16.2 µM | [10] 20.2 µM | [12] 27.5 µM

CCC(C)(C)c1ccc(O)cc1
active: [13] 14.4 µM

CCCCC(CC)COP(=O)(Oc1ccccc1)Oc1ccccc1 (stereo not drawn)
active: [9] 3.23 µM

O=c1ssc(Cl)c1Cl
active: [13] 0.578 µM
inactive: [9]

OCC(F)(F)OC(F)(F)C(F)(F)OC(F)(F)C(F)(F)OC(F)(F)CO
inactive: [1] | [3] | [4] | [5] | [6] | [7] | [9] | [10] | [11] | [12]
active: [2] 18 µM | [8] 32.1 µM

O=C(O)C(F)(F)OC(F)(F)C(F)(F)OC(F)(F)F
not listed: [13] | [14] | [15] | [16] | [17] | [18] | [19] | [20]
inactive: all other assays above

CC(O)C(F)(F)C(F)(F)F (stereo not drawn)
not listed: [13] | [14] | [15] | [16] | [17] | [18] | [19] | [20]
inactive: all other assays above

FC(F)(F)C(F)(C(F)(F)F)C(F)(F)C(F)(F)CC1CO1 (stereo not drawn)
not listed: [13] | [14] | [15] | [16] | [17] | [18] | [19] | [20]
inactive: all other assays above

O=C(O)C(F)(OC(F)(F)C(F)(F)C(F)(F)F)C(F)(F)F (stereo not drawn)
not listed: [13] | [14] | [15] | [16] | [17] | [18] | [19] | [20]
inactive: all other assays above

O=S(=O)(F)C(F)(F)C(F)(F)C(F)(F)C(F)(F)C(F)(F)C(F)(F)C(F)(F)C(F)(F)F
not listed: [13] | [14] | [15] | [16] | [17] | [18] | [19] | [20]
inactive: all other assays above
